About 7,300 (2%) of roughly 360,000 compounds were called active. The entries come from a sample that favours actives as a whole. Values without a mark were called inactive. Cut-off read from the data, not from the text of the source: active = inhibition above about 50%; inactive = the rest.
Experiment: inhibitors of TWEAK-Fn14 signaling, primary screen, luciferase reporter cells, uHTS (AID 1159606)
Details: TWEAK-stimulated Fn14 reporter cells, luciferase luminescence, 8 h; at 10 µM; active compounds read high

Row | SMILES | inhibition
1 | CC(C)(C)OC(=O)N/N=C/c1ccc(C(=O)O)cc1 | -4.99%
2 | CCOC(=O)[C@]12CCC=C1N(Cc1ccccc1)C(=O)[C@H](CC(=O)N1CCCC1)C2 | 15.9%
3 | CCc1nc2ccc(C(=O)Nc3cccc(OC)c3)cn2c1N(CCC(C)C)CCN(C)C | 15.5%
4 | CC1CN(S(=O)(=O)c2ccc(C(=O)Nc3sccc3C(N)=O)cc2)CC(C)O1 (stereo not drawn) | -0.86%
5 | Cc1ccc(NC(=O)NC(=O)c2ccccc2)cc1F | -37.5%
6 | CN(C)S(=O)(=O)N1CCC(Oc2cccc(C(=O)NCCCC3CCCC3)c2)CC1 | 57.2% (active)
7 | CCCc1[nH]nc2c1C(c1ccc(Br)s1)C(C#N)=C(N)O2 (stereo not drawn) | 30.2%
8 | Fc1ccc2[nH]c3c(N4CCSCC4)ncnc3c2c1 | 77.1% (active)
9 | CCOC(=O)[C@]12CCCC=C1N(Cc1cccc3ccccc13)C(=O)[C@H](CC(=O)NCC13CC4CC(CC(C4)C1)C3)C2 | 25.4%
10 | O=C(Nc1ccc2c(c1)CCC2)c1cccc(S(=O)(=O)Nc2ccccc2Cl)c1 | 25.9%
11 | OC[C@@H]1CN(Cc2ccncc2)C[C@H](n2cnc3c(N4CCN(c5ccccc5)CC4)ncnc32)O1 | 29.9%
12 | Cc1ccc(S(=O)(=O)N(C)c2ccc(OCC(=O)OCC(=O)N(CC#N)c3ccccc3)cc2)cc1 | -12%
13 | CCOc1cc2[nH]c(=S)n(CCN3CCCCC3C)c(=O)c2cc1OCC (stereo not drawn) | -2.73%
14 | C[C@H](NC(=O)[C@@H]1CCCN1C(=O)[C@@H]1CCCN1C(=O)c1ccccc1)c1ccccc1 | -2.63%
15 | CN(C)S(=O)(=O)c1ccc(Oc2ccc(S(=O)(=O)N(C)C)cc2)cc1 | 6.23%
16 | CCNc1nc(N)nc(-c2cc(Cl)ccc2OC)n1 | -2.01%
17 | Cc1ccc(C)c(NC(CC(=O)c2ccccc2)C(=O)OCC(=O)c2cccs2)c1 (stereo not drawn) | -31.8%
18 | O=C(Nc1nc(-c2ccc3c(c2)OCO3)cs1)c1ccncc1 | 57.8% (active)
19 | CC(NC(=O)Nc1ccccc1)C(c1cccs1)N1CCN(c2ccccc2)CC1 (stereo not drawn) | 1.76%
20 | CCOC(=O)[C@]12CCCC=C1N(Cc1ccc3c(c1)OCO3)C(=O)[C@H](CC(=O)N1CCN(C(=O)c3ccco3)CC1)C2 | 10.3%
21 | CCc1nc2c(OCC(N)=O)cccn2c1N(C)C(=O)c1ccc(OC)cc1 | -0.65%
22 | Cn1nccc1C(=O)NC1CCCc2c1cnn2-c1ccc(F)cc1F (stereo not drawn) | 18.5%

Row | SMILES | inhibition
23 | CS(=O)(=O)N(C(=O)NC(=O)NC1CCS(=O)(=O)C1)C1CCCCC1 (stereo not drawn) | 13.7%
24 | O=C1CSC(=S)N1c1ccc(O)cc1 | 75.1% (active)
25 | O=c1oc2ccccc2cc1-c1csc(Nc2ccc(O)cc2)n1 | 82.7% (active)
26 | Cc1ccc([C@@H]2CC(=O)[C@@H]3CN(S(=O)(=O)c4ccc(C)cc4)[C@H](c4ccccc4F)C[C@@H]3N2S(=O)(=O)c2ccc(Cl)cc2)cc1 | -13.3%
27 | O=C(CN1CCN(C2CCS(=O)(=O)C2)CC1)N1N=C(c2ccc(Cl)cc2)CC1c1ccco1 (stereo not drawn) | 73.8% (active)
28 | O=C(Nc1ccccc1C(=O)N1CCOCC1)c1ccc(Cl)cc1 | -5.43%
29 | CNC(=O)c1ccsc1NC(=O)c1ccc(S(=O)(=O)N2CCc3ccccc32)cc1 | 54.5% (active)
30 | O=C(CCc1ccccc1)Nc1nn[nH]n1 | -6.61%
31 | Cc1nc(N)nc(Cl)c1CCC1OCCO1 | -6.2%
32 | CCCCCCN1C[C@H](O)[C@@H](n2cc(C3CC3)nn2)C[C@@H]1c1ccc(Cl)cc1 | -1.73%
33 | COC(=O)c1ccc(Nc2ncnc3sccc23)cc1 | -10.3%
34 | O=C(CN1C(=O)CSC1=O)N1CCCC(Nc2ccc(F)cc2)C1 (stereo not drawn) | 89.2% (active)
35 | CCOC(=O)[C@]12CCC=C1N(Cc1ccco1)C(=O)[C@H](CC(=O)NCc1cccc(C(F)(F)F)c1)C2 | 11.1%
36 | COc1cc(CC(=O)Nc2nc(-c3ccc(F)c(F)c3)cs2)cc(OC)c1OC | 60.3% (active)
37 | Cc1ccc2cc(C)c(N3CCN(c4ccc(F)cc4)CC3)nc2c1 | 8.39%
38 | COc1ccc(C(C#N)=C2C=CC(=NO)c3ccccc32)cc1 | 88% (active)
39 | CC(C)(C)NC(=O)Cn1cnc2cc([N+](=O)[O-])ccc2c1=O | 83% (active)
40 | CCn1c(SCC(=O)Nc2nc(C)cs2)nnc1C(C)NC(=O)c1ccccc1 (stereo not drawn) | -0.58%
41 | FC(F)(F)c1cc(C(F)(F)F)c2ccc(N3CCN(c4ccccc4)CC3)nc2n1 | -12.2%
42 | COCCCn1cc(CN2CC(N(C)C)CS2(=O)=O)nn1 (stereo not drawn) | 20.9%
43 | CCCc1nc2c3ccccc3ccn2c1Cc1ccccc1C(F)(F)F | 8.3%
44 | CCOC(=O)[C@]12CCCC=C1N(Cc1ccc3c(c1)OCO3)C(=O)[C@H](CC(=O)NCc1cccs1)C2 | 15.5%

Row | SMILES | inhibition
45 | Cc1nc(Nc2ccccc2F)c2nnn(Cc3ccccc3Cl)c2n1 | 20%
46 | CC(=O)C12CC(C)=C(C)CC1CC1C3CCC4=CC(=O)CCC4(C)C3CCC12C (stereo not drawn) | -12.9%
47 | CC(C)NC(=O)Nc1cccc2c1O[C@@H](CN(C)S(=O)(=O)c1ccc(F)cc1)[C@@H](C)CN([C@H](C)CO)C2=O | 3.62%
48 | Cc1nc2nc3c(cn2n1)C(=O)CC(c1ccccc1)C3 (stereo not drawn) | 8.49%
49 | CN(Cc1ccccc1)C(=O)[C@@H]1CCCN1C(=O)[C@@H]1CCCN1C(=O)c1c(F)cccc1F | 12.3%
50 | Cc1csc(NC(=O)CSc2ccc(-c3ccc(F)cc3)nn2)n1 | -0.16%
51 | Cc1cc([N+](=O)[O-])nn1CC(=O)Nc1ccc(Cc2ccncc2)cc1 | 8.17%
52 | CC(C)CCNC(=O)c1ccc2c(Cl)c3c(nc2c1)CCC3 | 58.4% (active)
53 | C(#CCN1CCOCC1)CCCN1CCOCC1 | -1.19%
54 | CC1CCCC(C)N1C(=O)COC(=O)c1ccccc1C(=O)c1ccccc1 (stereo not drawn) | 3.29%
55 | O=C1NNC(c2ccccc2)=N/C1=C\c1ccc(Cl)cc1 | 16.8%
56 | Cc1ccc(CNC(=O)c2cccc3c2C(=O)c2ccc(N4CCC(C)CC4)cc2S3(=O)=O)cc1 | 21%
57 | CCOC(=O)[C@]12CCC=C1N(Cc1cccc3ccccc13)C(=O)[C@H](CC(=O)NCc1cccc(C(F)(F)F)c1)C2 | 13.4%
58 | O=[N+]([O-])c1ccc(CN2CC(N3CCC(c4ccccc4)CC3)CS2(=O)=O)cc1 (stereo not drawn) | -12.9%
59 | COc1cc2nnn(-c3ccncc3)c2cc1OC | 1.57%
60 | CC(C)(C)c1ccc(/C=C/C(=O)NCCCn2ccnc2)cc1 | 13.5%
61 | O=C(/C=C/[C@H]1O[C@@H](n2ccc(=O)[nH]c2=O)[C@H](O)[C@@H]1O)NCc1ccccn1 | 9.38%
62 | COc1ccc(N(C(=O)c2snc(C(N)=O)c2N)C(C(=O)NC2CCCC2)c2ccc(C)o2)c(OC)c1 (stereo not drawn) | 22.4%
63 | CC(=O)c1sc(N/N=C/c2ccc(C(C)C)cc2)nc1C | -16.6%
64 | C#Cc1cc(N2CCN(C(=O)c3ccoc3)CC2)n2nc(-c3cccc(Cl)c3)cc2n1 | -13.9%
65 | COc1ccc(N2C(=O)CCC(C(=O)Nc3ccccn3)C2c2ccc(OC)c(OC)c2)cc1 (stereo not drawn) | 2.83%
66 | Cc1ccc2c(c1)N(CC(=O)N1CCC(O)CC1)C(=O)CO2 | 33.3%

Row | SMILES | inhibition
67 | CCCCNC(=O)CSc1nc2ccc(NC(=O)CSc3nnc(N)s3)cc2s1 | 23.8%
68 | Cc1ccc(S(=O)(=O)N(CC(=O)Nc2cccc([N+](=O)[O-])c2)Cc2ccc(Cl)cc2)cc1 | 51.2% (active)
69 | COCc1ccc(C(=O)NC2CC(C)(C)Cc3c2cnn3-c2ccc(C)cc2)o1 (stereo not drawn) | 3.46%
70 | OC(CN=c1sc2ccccc2n1CC(O)COc1ccccc1)COc1ccccc1 (stereo not drawn) | 70.7% (active)
71 | CC(=O)c1ccc(N2CCN(C(=O)CCc3ccccc3)CC2)cc1 | -0.25%
72 | O=C(O)CCn1c(O)c(C=C2N=c3ccccc3=N2)sc1=S | 90.8% (active)
73 | COc1ccc(OC)c(NC(=O)C2CCCN2S(=O)(=O)c2ccc3c(c2)CC(C)N3C(C)=O)c1 (stereo not drawn) | -20.4%
74 | O=C(CNC(=O)C(c1ccccc1)c1ccccc1)N/N=C\c1ccc2c(c1)OCO2 | -46.1%
75 | COc1ccc(C(C)(NC(C)=O)c2nc(-c3ccc(S(C)(=O)=O)cc3)cs2)cc1 (stereo not drawn) | -12.5%
76 | O=C(CN1CCN(S(=O)(=O)c2ccc(F)cc2)CC1)NC1CC1 | 0.09%
77 | CCCCCCN1CCN(C2CN(Cc3cn(CCCCCC)nn3)S(=O)(=O)C2)CC1 (stereo not drawn) | 6.81%
78 | COc1cc2[nH]c(=S)n(Cc3ccc(F)cc3)c(=O)c2cc1OC | -27%
79 | CCCCN1C(=O)CC(N2CCOCC2)C1=O (stereo not drawn) | -9.74%
80 | CN(C)c1ccc2c(=O)[nH][nH]c(=O)c2c1 | -6.35%
81 | CCNC(=O)c1cc2c(c(-c3cccc(-c4cncnc4)c3)n1)[C@H](CCO)N(C(C)=O)C2 | -9.64%
82 | O=c1c2ccccc2ncn1/N=C/c1ccccc1 | 62.7% (active)
83 | C=CCOc1cccc(CNn2cn[nH]c2=S)c1 | 22.9%
84 | CNC(=O)C(NC(=O)c1ccccc1)=C(C)C | 4.65%
85 | Cc1c(NC(=O)C(C)OC(=O)c2ccccc2O)c(=O)n(-c2ccccc2)n1C (stereo not drawn) | 2.88%
86 | CCCCn1nnnc1C(c1cc2ccccc2o1)N(C)Cc1ccc(Cl)c(Cl)c1 (stereo not drawn) | -0.38%
87 | Cc1ccc(OCC(=O)c2cc(C)n(Cc3ccco3)c2C)c([N+](=O)[O-])n1 | 42.9%
88 | C/C(=C\c1ccccc1)C1NC(=O)c2c(sc3c2CCCC3)N1 (stereo not drawn) | 77% (active)

Reference: PubChem BioAssay AID1159606 (Sanford-Burnham Center for Chemical Genomics, 2016)
